Data as given in PubChem BioAssay (NCATS).
Records with an inconclusive call do not appear. Active and inactive are the calls of the source. Unless noted, calls follow the shape of the dose curve; as a rule, active = well fitted curve in the direction sought with a large enough effect; inconclusive = small, poorly fitted or top-dose-only effect, or another doubt; inactive = no such curve, though single readings can be large; an effect the other way counts as inactive or inconclusive.

Assays:
[1] = Validation screen for small molecules that induce DNA re-replication in MCF 10A normal breast cells (AID 463097); also: nearly all actives have a fitted effect of over 60% in size; also: potency is read from the fitted curve at half-maximal effect
Outline: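 Following 48 hr compound incubation (37 C, 5% CO2), MCF 10A cells receive Hoechst for 40 min at 37 C. Nuclei are then scanned (excitation 405 nm, emission 500-530 nm) for total fluorescence intensity.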

[2] = Quantitative high throughput screen for delayed death inhibitors of the malarial parasite plastid, 96 hour incubation (AID 488745); also: nearly all actives have a fitted effect of over 70% in size; also: potency is read from the fitted curve at half-maximal effect
Outline: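 Luciferase-expressing P. falciparum in erythrocytes (2% hematocrit, 0.1% parasitemia) incubated with compound for 96 h at 37 C, 5% CO2, in RPMI 1640 with 0.5% Albumax. Growth inhibition read as decreased luminescence.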

[3] = Quantitative high throughput screen for delayed death inhibitors of the malarial parasite plastid, 48 hour incubation (AID 488752); also: nearly all actives have a fitted effect of over 65% in size; also: potency is read from the fitted curve at half-maximal effect
Outline: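 Erythrocytes infected with firefly luciferase-expressing P. falciparum (2% hematocrit, 0.1% parasitemia) cultured with compound for 48 h at 37 C, 5% CO2, in RPMI 1640/0.5% Albumax. Growth inhibition read as loss of luminescence.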

[4] = target: M-phase phosphoprotein 8 (Homo sapiens) (UniProt Q99549); test: qHTS Validation Assay for Inhibitors for MPP8 Chromodomain Interactions with Methylated Histone Tails (AID 488949); also: nearly all actives have a fitted effect of over 55% in size; also: potency is read from the fitted curve at half-maximal effect
Outline: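 Chemiluminescent proximity assay: histidine-tag capture via nickel acceptor beads, biotin peptide via streptavidin donor beads. Protein and peptide each at 50 nM, pH 7.4, with 30 min incubations at room temperature for complex formation, compound exposure and bead binding.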

[5] = target: Transient receptor potential cation channel subfamily V member 1 (Homo sapiens) (UniProt Q8NER1); test: HTS Assay for Compounds that Act as Enhancers of the Vanilloid Receptor 1 (AID 488979)
Outline: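 TRPV1-expressing cells loaded with Fluo-8 calcium dye; compounds added and calcium influx read kinetically for 3 min (agonist phase), then capsaicin at EC20 added and read 2 min more for enhancement. Fluorescence ex 480/em 520 nm.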

[6] = target: DNA polymerase III PolC-type (Bacillus subtilis (strain 168)) (UniProt P13267); test: qHTS Validation Assay for the Inhibitors of DNA Replication in Gram-Positive Bacteria (AID 485295);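 also: reconstituted holoenzyme with PolC plus beta clamp SSB and primase; PicoGreen fluorescence of double-stranded DNA made on primed circular M13 template; series mostly up to about 57 µM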
Outline: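 Inhibition of DNA synthesis by the reconstituted PolC holoenzyme, monitored through PicoGreen staining of dsDNA formed from ssM13Gori, dNTPs and NTPs, with compound preincubation and room-temperature reaction.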

[7] = target: Flap endonuclease 1 (Homo sapiens) (UniProt P39748); test: qHTS Validation Assay for the Inhibitors of Human Flap endonuclease 1 (FEN1) (AID 488816)
Outline: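 FEN1, dispensed as a 10 nM reagent, was preincubated with pin-transferred compounds for 15 min at room temperature before substrate was added (50 nM final). Plates were read at 0 and 15 min, and a four-parameter Hill equation was fitted to the concentration-response data.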

[8] = target: Tumor susceptibility gene 101 protein (Homo sapiens) (UniProt Q99816); test: qHTS Validation Assay for Iinhibitors of HIV-1 Budding by Blocking the Interaction of PTAP/TSG101 (AID 485342; calls by dose curve)
Outline: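 Compound wells held the Tsg101 binding domain (10 uM) and a FITC-conjugated PTAP peptide (50 nM) in buffer at pH 7.5 containing 0.15 M NaCl and 0.01% Tween 20; polarization was recorded after 20 min, r.t.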

[9] = target: Thioredoxin reductase 1, cytoplasmic (Rattus norvegicus) (UniProt O89049); test: qHTS Assay for Inhibitors of Mammalian Selenoprotein Thioredoxin Reductase 1 (TrxR1) (AID 488773); conditions: Potency: inhibition; also: nearly all actives have a fitted effect of over 40% in size; also: potency is read from the fitted curve at half-maximal effect
Outline: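 Steps: enzyme (90 nM) plus NADPH (400 uM final), 5 min at ~22 deg C; compound added, 15 min; selenite (400 uM final) added; fluorescence followed for 8 min. Concentration-response curves derived from the normalized delta values.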

[10] = target: Chromobox protein homolog 1 (Homo sapiens) (UniProt P83916); test: qHTS Validation Assay for Inhibitors of HP1-beta Chromodomain Interactions with Methylated Histone Tails (AID 488953); also: nearly all actives have a fitted effect of over 50% in size; also: potency is read from the fitted curve at half-maximal effect
Outline: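 HP1-beta (50 nM) preformed 30 min with biotinylated H3(1-18)K9me3 peptide (50 nM) in PBS pH 7.4, 0.01% Tween-20. Compounds added for 30 min at room temperature. Complex disruption read by AlphaScreen with streptavidin donor/nickel chelate acceptor beads (10 ug/mL each).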

[11] = target: D(1A) dopamine receptor (Homo sapiens) (UniProt P21728); test: HTS Assay for Allosteric Agonists of the Human D1 Dopamine Receptor: Primary Screen for Potentiators (AID 488982); also: potency is read from the fitted curve at half-maximal effect
Outline: (§1)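 Tetracycline-induced HEK293 T-REx cells force-coupled to calcium signalling were incubated overnight at 30 C and dye-loaded at room temperature. Calcium flux over 180 s after compound addition flagged agonists; a further 180 s read after EC20 dopamine flagged potentiators.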

[12] = target: Ubiquitin carboxyl-terminal hydrolase 2 (Homo sapiens) (UniProt O75604); test: qHTS Validation Assay for Inhibitors of Ubiquitin-specific Protease USP2a Using CHOP2 as the Reporter (AID 463106)
Outline: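 USP2 core (10nM final) was preincubated with compound for 30min at RT in 20mM Tris-HCl pH 8.0, 2mM CaCl2, 2mM beta-mercaptoethanol, 0.05% CHAPS. Ub-CHOP2 and reporter substrate (25nM each) were added, and fluorescence (Ex 485/Em 531nm) was read after 60min.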

[13] = qHTS Validation Assay to Find Inhibitors of Chronic Active B-Cell Receptor Signaling (AID 485345; active = well fitted curve in the direction sought with a large enough effect in the main read-out, with a control signal flat, not every such curve was filed as active)
Outline: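 TMD8 ABC-DLBCL cells with dox-inducible green luciferase–IκBα fusion and red native luciferase; compounds 46 uM–3 nM, 4 h at 37C with doxycycline in 0.5% FBS IMDM. Green/red ratio normalized to basal and 10 uM MG-132.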

[14] = target: Beta-2 adrenergic receptor (Homo sapiens) (UniProt P07550); test: qHTS validation assay of beta-arrestin-biased ligands of beta2-adrenergic receptor (AID 485366)
Outline: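 Tango cells (recombinant beta2-AR with recombinant beta-arrestin; recruitment releases tTA driving luciferase) were treated with compounds titrated up to 46 microM for 18 hr at 37 degrees C. Luminescence gave %Activity, and concentration-response curves were curve-classified.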

[15] = target: Thioredoxin reductase 1, cytoplasmic (Rattus norvegicus) (UniProt O89049); test: qHTS Assay for Substrates of Mammalian Selenoprotein Thioredoxin Reductase 1 (TrxR1) (AID 488772);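 also: NADPH fluorescence in the first read after selenite addition and not the 8 min delta; series mostly up to about 57 µM; a drop in NADPH fluorescence below the no-compound background marks a TrxR1 substrate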
Outline: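 Quantitative HTS in Tris-HCl buffer at pH 7.5 with EDTA and Tween-20, using rat TrxR1, 400 uM NADPH and 400 uM selenite (final). A fall in initial NADPH fluorescence relative to background marked substrate behaviour.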

[16] = target: Methanococcus maripaludis chaperonin (MmCpn) (UniProt Q6LX38); test: High-Throughput Screening for Modulators of Cytosolic Chaperonin Activity: MmCpn Primary Screen (AID 488978)
Outline: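 HTRF readout (320 nm excitation, 590/665 nm emission) of ADP generated by 50 nM MmCpn hydrolysing 30 uM ATP during 10 min at 37C; compound preincubated 5 min RT.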

[17] = target: D(1A) dopamine receptor (Homo sapiens) (UniProt P21728); test: HTS Assay for Allosteric Agonists of the Human D1 Dopamine Receptor: Primary Screen for Agonists (AID 488981)
Outline: as §1

[18] = target: D(1A) dopamine receptor (Homo sapiens) (UniProt P21728); test: HTS Assay for Allosteric Agonists of the Human D1 Dopamine Receptor: Primary Screen for Antagonists (AID 488983);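 also: calcium flux response to an EC80 dopamine challenge measured with no-wash dye; nearly all actives have a fitted effect of over 65% in size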; also: potency is read from the fitted curve at half-maximal effect
Outline: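 Tetracycline-induced HEK293 T-REx D1 line, force-coupled to calcium flux, read with no-wash calcium dye. Compound added after 10 s baseline, read 180 s for agonism, then EC80 dopamine added and read a further 180 s.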

[19] = target: ATP-dependent 6-phosphofructokinase (Trypanosoma brucei brucei) (UniProt O15648); test: qHTS Validation Assay to Find Inhibitors of T. brucei phosphofructokinase (AID 485368); conditions: outcome: dose series up to 57.5 µM
Outline: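 Compounds (up to 57 uM, titration series) were pinned into substrate buffer, then 1.25 nM PFK added; after 45 min at room temperature, ADP product was quantified by ADP-Glo luminescence and concentration-response curves fitted.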

[20] = target: Thyrotropin receptor (Homo sapiens) (UniProt P16473); test: qHTS Assay for Antagonists of the Thyroid Stimulating Hormone Receptor (AID 488980); also: series mostly up to about 58 µM
Outline: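 Inhibition of TSH-stimulated cAMP accumulation was quantified by homogeneous time-resolved FRET in TSHR-transfected HEK293 cells. Agonist: TSH, 4 nM final (EC80).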

Measured: Potency

Ubiquitin carboxyl-terminal hydrolase 2 (Homo sapiens), sequence (O75604 whole entry, looked up): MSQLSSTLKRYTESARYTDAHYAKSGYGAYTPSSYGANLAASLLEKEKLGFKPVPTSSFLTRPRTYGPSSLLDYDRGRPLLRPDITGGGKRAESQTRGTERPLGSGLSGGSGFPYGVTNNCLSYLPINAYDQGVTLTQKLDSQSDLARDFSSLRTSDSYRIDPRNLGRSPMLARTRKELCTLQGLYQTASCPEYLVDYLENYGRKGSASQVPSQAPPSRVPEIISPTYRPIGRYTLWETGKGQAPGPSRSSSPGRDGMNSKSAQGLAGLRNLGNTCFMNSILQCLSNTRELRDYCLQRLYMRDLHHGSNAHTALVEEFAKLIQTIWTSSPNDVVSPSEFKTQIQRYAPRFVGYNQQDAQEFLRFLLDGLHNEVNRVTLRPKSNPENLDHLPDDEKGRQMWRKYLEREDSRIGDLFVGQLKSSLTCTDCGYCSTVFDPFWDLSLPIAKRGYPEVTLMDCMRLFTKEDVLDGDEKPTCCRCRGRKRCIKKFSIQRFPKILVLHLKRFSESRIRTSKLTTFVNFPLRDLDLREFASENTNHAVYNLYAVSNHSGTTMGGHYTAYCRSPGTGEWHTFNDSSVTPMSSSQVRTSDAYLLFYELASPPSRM
ATP-dependent 6-phosphofructokinase (Trypanosoma brucei brucei), sequence (O15648 whole entry, looked up): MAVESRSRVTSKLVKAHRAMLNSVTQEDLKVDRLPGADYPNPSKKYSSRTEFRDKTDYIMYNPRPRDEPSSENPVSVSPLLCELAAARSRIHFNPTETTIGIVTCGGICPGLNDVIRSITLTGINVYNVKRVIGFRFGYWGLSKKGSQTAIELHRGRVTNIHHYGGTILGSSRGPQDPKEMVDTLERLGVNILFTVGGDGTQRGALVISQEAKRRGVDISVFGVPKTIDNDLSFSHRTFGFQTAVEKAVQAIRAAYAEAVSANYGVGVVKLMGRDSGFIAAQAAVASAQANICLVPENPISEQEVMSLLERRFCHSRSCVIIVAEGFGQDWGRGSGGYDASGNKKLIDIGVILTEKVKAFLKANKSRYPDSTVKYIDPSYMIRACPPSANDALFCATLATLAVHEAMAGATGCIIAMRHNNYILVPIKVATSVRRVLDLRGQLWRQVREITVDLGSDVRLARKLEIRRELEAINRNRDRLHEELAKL
Beta-2 adrenergic receptor (Homo sapiens), sequence (P07550 whole entry, looked up): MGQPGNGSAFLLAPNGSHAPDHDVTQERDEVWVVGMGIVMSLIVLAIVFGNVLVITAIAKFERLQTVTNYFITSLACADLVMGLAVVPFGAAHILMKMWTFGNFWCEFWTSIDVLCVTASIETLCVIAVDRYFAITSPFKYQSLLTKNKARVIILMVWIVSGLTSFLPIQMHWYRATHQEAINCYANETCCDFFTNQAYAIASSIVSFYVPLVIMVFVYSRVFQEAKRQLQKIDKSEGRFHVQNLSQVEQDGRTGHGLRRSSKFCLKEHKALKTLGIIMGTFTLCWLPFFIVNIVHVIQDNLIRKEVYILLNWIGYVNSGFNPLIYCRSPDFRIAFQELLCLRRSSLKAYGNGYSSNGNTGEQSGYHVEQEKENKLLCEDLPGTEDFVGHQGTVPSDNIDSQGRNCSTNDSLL
DNA polymerase III PolC-type (Bacillus subtilis (strain 168)), sequence (P13267 whole entry, looked up): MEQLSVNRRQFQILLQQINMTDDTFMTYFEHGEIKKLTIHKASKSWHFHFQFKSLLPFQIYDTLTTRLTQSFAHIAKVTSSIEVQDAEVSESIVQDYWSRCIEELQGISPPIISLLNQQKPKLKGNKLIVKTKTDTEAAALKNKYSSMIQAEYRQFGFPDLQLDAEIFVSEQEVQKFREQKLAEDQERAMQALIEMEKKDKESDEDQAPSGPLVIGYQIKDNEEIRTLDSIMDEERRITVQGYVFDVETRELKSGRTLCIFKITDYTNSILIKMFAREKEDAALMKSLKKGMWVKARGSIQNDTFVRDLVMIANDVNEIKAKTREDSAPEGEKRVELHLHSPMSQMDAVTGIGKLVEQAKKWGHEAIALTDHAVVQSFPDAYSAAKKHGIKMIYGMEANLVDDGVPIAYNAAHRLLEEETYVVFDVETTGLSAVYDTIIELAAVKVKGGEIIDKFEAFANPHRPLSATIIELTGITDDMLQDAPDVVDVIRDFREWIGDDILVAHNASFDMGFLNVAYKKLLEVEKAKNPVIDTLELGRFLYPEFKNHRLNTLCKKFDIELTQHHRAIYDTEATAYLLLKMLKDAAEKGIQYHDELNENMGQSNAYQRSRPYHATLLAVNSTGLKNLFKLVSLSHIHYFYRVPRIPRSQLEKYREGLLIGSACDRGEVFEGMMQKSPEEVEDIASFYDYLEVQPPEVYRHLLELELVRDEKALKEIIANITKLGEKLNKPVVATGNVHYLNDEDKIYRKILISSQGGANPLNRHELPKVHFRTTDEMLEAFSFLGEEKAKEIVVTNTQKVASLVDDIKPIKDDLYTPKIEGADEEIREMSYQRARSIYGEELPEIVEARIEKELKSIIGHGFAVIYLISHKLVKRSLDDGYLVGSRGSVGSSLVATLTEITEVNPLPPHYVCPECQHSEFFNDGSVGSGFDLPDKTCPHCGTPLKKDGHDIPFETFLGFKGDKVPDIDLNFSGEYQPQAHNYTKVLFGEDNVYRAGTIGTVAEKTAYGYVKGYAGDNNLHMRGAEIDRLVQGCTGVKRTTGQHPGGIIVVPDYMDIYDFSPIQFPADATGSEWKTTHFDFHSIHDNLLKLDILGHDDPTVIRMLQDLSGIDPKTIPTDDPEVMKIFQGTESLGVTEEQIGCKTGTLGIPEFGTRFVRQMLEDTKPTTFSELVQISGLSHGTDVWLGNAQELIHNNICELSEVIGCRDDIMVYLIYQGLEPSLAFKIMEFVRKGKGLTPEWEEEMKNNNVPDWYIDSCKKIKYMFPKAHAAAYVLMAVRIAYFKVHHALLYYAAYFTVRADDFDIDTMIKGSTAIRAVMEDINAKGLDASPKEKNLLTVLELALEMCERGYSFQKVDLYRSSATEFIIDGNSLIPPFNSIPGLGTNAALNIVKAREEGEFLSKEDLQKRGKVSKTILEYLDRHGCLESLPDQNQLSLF
D(1A) dopamine receptor (Homo sapiens), sequence (P21728 whole entry, looked up): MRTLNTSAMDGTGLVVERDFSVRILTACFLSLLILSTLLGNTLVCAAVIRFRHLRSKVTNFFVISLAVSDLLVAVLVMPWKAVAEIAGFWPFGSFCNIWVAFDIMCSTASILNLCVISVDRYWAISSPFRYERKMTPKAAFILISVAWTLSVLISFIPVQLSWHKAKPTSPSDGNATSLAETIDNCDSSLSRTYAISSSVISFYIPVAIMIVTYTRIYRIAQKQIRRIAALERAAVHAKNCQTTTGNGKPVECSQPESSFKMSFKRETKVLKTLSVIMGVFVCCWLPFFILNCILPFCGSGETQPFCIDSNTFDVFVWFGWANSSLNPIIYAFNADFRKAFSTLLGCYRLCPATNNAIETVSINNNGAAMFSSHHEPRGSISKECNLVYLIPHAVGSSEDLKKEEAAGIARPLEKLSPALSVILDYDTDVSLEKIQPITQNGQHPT
Transient receptor potential cation channel subfamily V member 1 (Homo sapiens), sequence (Q8NER1 whole entry, looked up): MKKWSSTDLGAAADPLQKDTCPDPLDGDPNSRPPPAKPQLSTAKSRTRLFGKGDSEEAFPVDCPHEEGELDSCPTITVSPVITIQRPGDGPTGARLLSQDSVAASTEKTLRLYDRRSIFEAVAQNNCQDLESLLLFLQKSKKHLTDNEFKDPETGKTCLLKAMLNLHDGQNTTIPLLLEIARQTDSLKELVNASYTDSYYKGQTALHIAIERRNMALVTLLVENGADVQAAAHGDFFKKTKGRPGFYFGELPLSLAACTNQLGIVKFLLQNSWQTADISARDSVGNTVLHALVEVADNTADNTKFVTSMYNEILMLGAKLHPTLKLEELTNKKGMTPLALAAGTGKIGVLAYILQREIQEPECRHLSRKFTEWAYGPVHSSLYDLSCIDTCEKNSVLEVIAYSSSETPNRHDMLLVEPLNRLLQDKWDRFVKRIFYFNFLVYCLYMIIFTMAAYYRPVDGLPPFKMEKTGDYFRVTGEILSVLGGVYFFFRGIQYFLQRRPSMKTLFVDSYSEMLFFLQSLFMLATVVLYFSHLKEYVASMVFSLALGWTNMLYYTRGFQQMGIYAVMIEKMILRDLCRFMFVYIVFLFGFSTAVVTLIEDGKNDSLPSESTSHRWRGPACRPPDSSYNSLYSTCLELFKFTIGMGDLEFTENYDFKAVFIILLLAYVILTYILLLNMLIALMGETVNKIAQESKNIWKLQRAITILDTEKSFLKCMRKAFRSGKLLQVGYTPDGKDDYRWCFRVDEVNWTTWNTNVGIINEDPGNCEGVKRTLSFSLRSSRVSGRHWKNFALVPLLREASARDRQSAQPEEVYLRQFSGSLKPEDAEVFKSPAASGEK
Thioredoxin reductase 1, cytoplasmic (Rattus norvegicus), sequence (O89049 whole entry, looked up): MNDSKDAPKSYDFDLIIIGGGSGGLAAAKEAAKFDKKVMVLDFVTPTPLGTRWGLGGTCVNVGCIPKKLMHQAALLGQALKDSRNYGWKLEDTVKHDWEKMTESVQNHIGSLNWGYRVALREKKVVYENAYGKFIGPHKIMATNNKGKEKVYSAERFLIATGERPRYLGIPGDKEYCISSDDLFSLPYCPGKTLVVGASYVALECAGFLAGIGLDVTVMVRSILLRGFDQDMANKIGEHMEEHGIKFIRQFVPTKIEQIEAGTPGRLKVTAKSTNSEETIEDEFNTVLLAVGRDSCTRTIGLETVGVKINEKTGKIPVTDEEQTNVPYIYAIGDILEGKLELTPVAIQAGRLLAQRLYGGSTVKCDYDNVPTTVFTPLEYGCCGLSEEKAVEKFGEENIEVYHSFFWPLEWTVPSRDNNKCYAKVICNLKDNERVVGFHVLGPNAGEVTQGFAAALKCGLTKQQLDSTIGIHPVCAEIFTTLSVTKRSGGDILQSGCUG
Chromobox protein homolog 1 (Homo sapiens), sequence (P83916 whole entry, looked up): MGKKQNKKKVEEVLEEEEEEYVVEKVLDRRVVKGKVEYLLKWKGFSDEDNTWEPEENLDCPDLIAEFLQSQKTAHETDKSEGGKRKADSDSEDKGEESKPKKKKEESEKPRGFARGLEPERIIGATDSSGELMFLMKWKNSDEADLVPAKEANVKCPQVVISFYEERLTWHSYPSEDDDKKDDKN

c1ccc2nc(N3CCNCC3)ccc2c1
inactive: [1] | [2] | [3] | [4] | [5]

C[N+](C)(C)CCCCCCCCCC[N+](C)(C)C
inactive: [6] | [7]

CCOC(=O)Nc1ccc(NCc2ccc(F)cc2)nc1N
active: [9] 10.6 µM | [10] 39.8 µM
inactive: [8] | [7]

NC(N)=N/N=C/c1c(Cl)cccc1Cl
inactive: [11]

NC(=O)CN1CCCC1=O
inactive: [1] | [12] | [6] | [8] | [13] | [14] | [2] | [3] | [15] | [9] | [7] | [4] | [10] | [16] | [5] | [17] | [11] | [18]

CC[C@H]1CN2CCc3cc(OC)c(OC)cc3[C@@H]2C[C@@H]1C[C@H]1NCCc2cc(OC)c(OC)cc21
inactive: [7]

NC(N)=NCCC[C@H](N)C(=O)O
inactive: [7] | [10]

CN1C[C@H](C(=O)N[C@]2(C)O[C@@]3(O)[C@@H]4CCCN4C(=O)[C@H](Cc4ccccc4)N3C2=O)C[C@@H]2c3cccc4[nH]cc(c34)C[C@H]21
active: [18] 8.91 µM
inactive: [4] | [11]

O=C(O)c1nn(Cc2ccc(Cl)cc2Cl)c2ccccc12
inactive: [1] | [12] | [6] | [8] | [14] | [19] | [2] | [3] | [15] | [9] | [7] | [4] | [10] | [16] | [5] | [20] | [17] | [11] | [18]

Cc1cc(C(C)(C)C)cc(C)c1CC1=NCCN1
inactive: [4]

Brc1c(NC2=NCCN2)ccc2nccnc12
active: [9] 16.8 µM
inactive: [7]

O=C1CC2(CCCC2)CC(=O)N1CCCCN1CCN(c2ncccn2)CC1
inactive: [10]

COC(=O)C1=CCCN(C)C1
inactive: [1] | [12] | [6] | [8] | [13] | [14] | [19] | [2] | [3] | [15] | [9] | [7] | [4] | [10] | [16] | [5] | [17] | [11] | [18]

CC(N)C(=O)OC(C)(C)Cc1ccc(Cl)cc1 (stereo not drawn)
inactive: [1] | [2] | [3] | [4] | [5] | [20]

COC(=O)C1=C(C)NC(C)=C(C(=O)OC)C1c1ccccc1[N+](=O)[O-]
active: [1] 12.6 µM | [4] 39.8 µM | [10] 35.5 µM | [11] 2.59 µM

COc1ccc(C(=O)N2CCCC2=O)cc1
inactive: [1] | [12] | [6] | [8] | [13] | [14] | [19] | [2] | [3] | [15] | [9] | [4] | [10] | [16] | [5] | [20] | [17] | [11] | [18]

NC(N)=NC(=O)c1nc(Cl)c(N)nc1N
inactive: [15] | [7]

CCCCCCCCC(=O)NCc1ccc(O)c(OC)c1
inactive: [1] | [2] | [3] | [4] | [20]

O=C1NCN(c2ccccc2)C12CCN(CCCC(c1ccc(F)cc1)c1ccc(F)cc1)CC2
active: [2] 3.7 µM | [3] 9.28 µM

CNC(=O)Oc1ccc2c(c1)[C@]1(C)CCN(C)[C@@H]1N2C
inactive: [19] | [4]
